In PubChem BioAssay (NCI):
Where “and” joins values, the source holds several entries; their conditions need not be identical. Equal entries are not always repeated. About 83,000 compounds went through this panel and 20% of them were active in at least one assay; those are over-represented in the sample as a whole.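 The endpoint reported here, percent growth, reads 100 for growth as untreated, 0 for no net growth and -100 for all cells dead.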 Calls of active or inactive are those of the source. Rule for the calls: active = growth percent below 10; inactive = the rest.

Tested on: HL-60(TB) leukemia
Test: NCI-60 one-dose screen, 48 h (100 = growth as untreated, 0 = no growth, -100 = all killed)
Settings: 10 µM unless noted

Cc1ccc(Nc2c(C(N)=O)cnc3ccc(-c4csc(N)n4)cc23)cc1
growth: 109% (inactive)

O=C(O)CCCCCCCCCCCCCCC(=O)O
growth: 102% (inactive)

C=CCn1c(SCC(=O)Nc2ccc(C(=O)/C=C/c3cc(OC)c(OC)c(OC)c3)cc2)nnc1-c1ccccc1
growth: 71.8% (inactive)

CCOC(=O)c1cc2c(=O)oc3ccccc3c2oc1=O
growth: 106% (inactive)

CC(C)Oc1ccc2cc(-c3nn(CC4CCNCC4)c4ncnc(N)c34)ccc2c1
growth: 63.8% (inactive) and -56.6% (active)

COc1ccc(C2C3=C(COC3=O)N(CCO)c3cc(OC)c(OC)cc32)cc1 (centres undefined)
growth: 89% (inactive)

COc1ccc2c(c1)NC1=C(C(=O)OC1)C2c1cc(OC)c2c(c1)OCO2 (centres undefined)
growth: 0.722% (active)

Cn1cc(-c2cc3c(Nc4ccc(CC(=O)Nc5cc(C(C)(C)C)on5)cc4)ncnc3[nH]2)cn1
growth: 6.63% (active) and -21.3% (active)

CCNCCNc1cc(-c2ccc(Cl)cc2)c(C#N)c2nc3ccccc3n12
growth: -60.4% (active)

COC1C(=O)CCC2(CO2)C1(O)C1(C)OC1CCC(C)C (centres undefined)
growth: 68% (inactive)

CNc1nnc2n(-c3ccccc3)c(=O)c3cnn(-c4ccccc4)c3n12
growth: 70.5% (inactive)

COc1ccc(C(=O)Nc2ncc(Cc3cccc(Cl)c3)s2)cc1OC
growth: 11.1% (inactive)

COc1ccc2cc3[n+](cc2c1OC)CCc1cc2c(cc1-3)OCO2
growth: 75.4% (inactive) and 70.1% (inactive)

CCc1c(C(=O)N[C@@H]2c3cc(Cl)ccc3CC[C@@H]2O)[nH]c(C)c1C(C)=O
growth: 103% (inactive)
